# Assay results published in PubChem BioAssay AID1347423 (Functional Genomics Laboratory (NCATS/FGL), 2020).
# The whole screen tested about 52,000 sequences, of which about 210 (0.4%) were called active. The sample as a whole holds a higher share of actives than the screen did. A number with no mark means an inactive call.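 Rule for the calls: active = gene whose silencing raises cell survival under the drug, median off-target-corrected z-score across its silencing RNAs 2 or more; inactive = the rest.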
# Assay: Resistance to Poly (ADP-Ribose) Polymerase inhibitor: Gene Identification via Genome-wide siRNA Screen
# Details: mouse BRCA2 R2336H ES cells, olaparib, CellTiter-Glo viability; active compounds read high
# In short: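 Genome-wide siRNA screen (3 siRNAs/gene, 20 nM) in mouse ES cells carrying hypomorphic BRCA2 R2336H; olaparib 500 nM added 48 h post-transfection, CellTiter-Glo viability 72 h later. Normalized to plate-median negative control; MAD z-scores, gene median, seed-adjusted.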
row,Sequence,z-score
1,GGUCAUAGGUACGUAUCCGTT against 6430529G09Rik,-0.0313
2,GGUCCCAUUCAGUGUGUGUTT against Cdk10,-0.19
3,GAAGAUCCACUUCAUCGCCTT against Psmb10,-1.82
4,GGAAGUGUUUGAUGUCUUATT against Stk4,-1.1
5,GGUGACAAUAAAAUGGUGATT against Fabp1,0.496
6,GCACCUUAAAAAUGAAGAUTT against D12Ertd551e,-0.616
7,GGAAGAGAUGGAAUUAUUGTT against Sh3bp5,-0.737
8,GGUGAUACGUAUUUUUUAGTT against 2700050F09Rik,1.03 (active)
9,GGAGUGAUUAACCUAACUCTT against Crip3,-0.183 (active)
10,GGUUCUGAAGAUGGAGGUUTT against Ttbk1,-1.25
11,CCUAUUUUUUCUCCACUGATT against Sntg1,-0.718
12,GGAGAUUGAUGAGCAUGCCTT against Rab40b,0.456
13,GCCAGGAUAUGGAUAUGCATT against 1520401A03Rik,1.47
14,CCAAUCUCUACCGUCUCCUTT against Camp,-0.0705
15,CGUGCUUAAGAGUCCACUATT against H3f3a,-1.43
16,GUCACUUGGCUUCCAUUGATT against Olfr510,1.19 (active)
17,GGCUGUCUUGAUUUUGAUUTT against C3ar1,-0.0188
18,GGAGUGAAAUUUACUGGGUTT against Hdgfrp3,1.78
19,GGAUCCCACACUUUUCUGATT against Rxra,1.02
20,GGUCACGUGCAGUUAUAUCTT against Rab32,0.0398
21,GGAAGCUGGUUCCUGUUUUTT against Bid3,2.66 (active)
22,GCCUUUAUAGUCUUAAGCATT against 2810475A17Rik,-1.55
23,GGGAGUUUAUUCAAAAGUGTT against Nrbp,0.522
24,GCAACAUGGCCCUUACCAUTT against Plcb2,-0.797
25,GCGAUUUUACGGAUCCGGUTT against Olfr1420,-0.612
26,CCCUGUACACACCUAAAAATT against D10Ertd438e,1.39
27,CCCAUGUUCGAUGGGAAAGTT against Adprt1,0.293 (active)
28,GGCAGCGCAAUGGAUUAGUTT against Chrng,1.99 (active)
29,GGAUUACGGUCACUGCCAUTT against Gabrr2,1.39
